Bioassay records as filed in PubChem BioAssay.
Only some compounds are listed: those with a hit (about 2.2% of all), similar ones and a draw of the others.
PAX8 reporter: inhibitors of PAX8 transcriptional activity in RMG-I cells; RMG-I TPO-luciferase reporter, SteadyGlo, 24 h; inhibition, % at 12.6 µM; actives 1.2% (n = 360,000); AID 652154;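 active means mean replicate inhibition at least 60% with every replicate also reaching 60%; inconclusive means only one of the two criteria is met; inactive means mean below 60% and not all replicates reaching 60%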;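 further: luciferase light reporting Pax8 driven TPO promoter activity; plate controls were median of neutral control wells for no effect and mitoxantrone controls for full effect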
LGR2 inh: blocks bursicon-induced cAMP signaling via Drosophila LGR2; HEK293 LGR2, CRE-luciferase, bursicon-stimulated, 4 h; inhibition, % at 9.99 µM; actives 0.35% (n = 380,000); AID 720647;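 active means drop in luminescence signal, shown as inhibition above about 50% in the replicate tests, limit read from the data, passing the limit was not always enough; inconclusive means probably only some replicates passing the limit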;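 further: agonist challenge used bursicon conditioned medium at about half maximal strength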
TRPM1 prom inh: MITF TRPM1 promoter inhibition in SK-MEL-5 cells | actives 0.83% (n = 330,000) | inhibition, % at 12.5 µM | SK-MEL-5 TRPM1 promoter luciferase, 24 h | AID 488899;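 active means mean inhibition across replicates of 60% or more, whatever share of single replicates reaches that level; inconclusive means some that reach 60%, reason not given; inactive means mean inhibition across replicates below 60%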
Shn3 inh set2: Schnurri-3 reporter inhibition in Clone20 osteoblasts; Clone20 osteoblast Shn3 3'UTR firefly luciferase, 24 h; AID 588674; inhibition, % at 12.5 µM; actives 0.52% (n = 360,000);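 active means mean inhibition of at least 75% with every replicate also reaching 75%; inconclusive means mean inhibition at least 75% but some replicate below; inactive means mean inhibition below 75%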;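 further: 0% = median of neutral control wells and 100% = pilot-screen positive control compound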
LMP1 NFkB inh: reduces LMP1-driven NF-kappaB luciferase signal; LMP1-induced NF-kappaB luciferase reporter cells, luminescence; inhibition, % at 12.5 µM; actives 0.69% (n = 350,000); AID 504558; in the data active means inhibition above about 41%; inconclusive means no clear call, values can overlap the other calls;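 further: 0% = neutral control wells and 100% = reference inhibitor control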
EWS-Fli block: EWS/Fli transcriptional activity inhibition; A673 NR0B1-luciferase reporter, viability-normalised; inhibition, % at 12.6 µM; actives 0.67% (n = 350,000);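 active means mean inhibition of at least 50% after viability correction, with every replicate also passing that limit; inconclusive means mean reaches 50% but only one of two replicates passes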;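 further: firefly luciferase signal divided by Alamar Blue viability fluorescence both relative to DMSO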
DNA binding: binds DNA displacing acridine orange. AC35, µM (titrated, usually from 68 µM), without a hit: top-dose activity change, negative = DNA binding. AID 720586. actives 2% (n = 640). salmon sperm DNA acridine orange fluorescence polarization. shares compounds with EWS-Fli block;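 active means fitted curve reaches a 35% signal fall AC35 below twice the sample's top valid tested dose, actives reach about 48 µM in these data; inactive means the rest, including activity in the rising direction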;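 further: lower polarization ratio signals compound binding to DNA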
* = called active by the depositor; ? = inconclusive; nt = no result shown; ! = not active in a repeat.

SMILES	PAX8 reporter	LGR2 inh	TRPM1 prom inh	Shn3 inh set2	LMP1 NFkB inh	EWS-Fli block	DNA binding
COc1ccc(CC(N)c2csc(NC(=O)Nc3cccc(C(F)(F)F)c3)n2)cc1 (configuration not stated)	-3	-4	nt	96*	nt	53*	-4%
CCCCOC(=O)/C(=C/c1cn(C)c2ccccc12)NC(=O)c1ccc(OC)cc1	11	-4	9	-15	4	-3	nt
COC(=O)C[C@@H]1CC[C@@H]2[C@H](COc3ccc(NC(=O)c4ccc(C(F)(F)F)cc4)cc3C(=O)N2C)O1	16	24	nt	nt	nt	78*	-8%
Cc1nc(N)nc(N)c1CCCc1ccc(Cl)c(Cl)c1	28	19	19	19	-8	75*	-19%
CN(Cc1cccc2cnccc12)C(=O)c1cc(COc2ccc(F)cc2F)on1	nt	2	-1	80	10	-6	nt
CCC(=O)Nc1cc2nn(-c3ccc(OC)cc3)nc2cc1C	nt	?	-26	8	22	nt	nt
C[C@@H]1CN([C@H](C)CO)C(=O)c2cc(N(C)C)ccc2O[C@H]1CN(C)Cc1ccc(C(=O)Nc2ccccc2N)cc1	4	8	nt	nt	nt	65*	6%
C=C1C(=O)O[C@@H]2[C@H]1[C@@H](OC(=O)/C(C)=C/C)C/C(C)=C\C(=O)/C=C(\C)[C@@H]2O	98*	55*	96*	-31	67*	73*	-6%
COc1ccc(/C=C2\SC(=O)N(CCCC(=O)Nc3cc(Cl)ccc3C(=O)O)C2=O)cc1	53	30	89*	71	74*	85*	-10%
COCCNC(=O)C[C@H]1C=C[C@H](NC(=O)NC2CCCC2)[C@H](CO)O1	-3	16	nt	nt	nt	12	nt
CO[C@H]1CN(C)C(=O)c2ccc(NS(=O)(=O)c3ccccc3)cc2OC[C@H](C)N(C)C[C@H]1C	nt	-8	nt	nt	nt	1	nt
O=C(CNC(=O)Cc1ccccc1)N=Nc1c(O)n(Cc2ccc3c(c2)OCO3)c2ccccc12	4	-14	14	23	6	66*	-7%
COc1cccc2[nH]c3ccccc3c(=O)c12	nt	nt	-3	5	0	nt	nt
C[C@@H]1CCCCO[C@H](CN(C)S(=O)(=O)c2ccccc2)[C@H](C)CN([C@@H](C)CO)C(=O)c2cc(NS(=O)(=O)c3cn(C)cn3)ccc2O1	16	0	nt	nt	nt	4	nt
C[C@H]1CN([C@@H](C)CO)C(=O)Cc2cc(NC(=O)CCCCCC(=O)Nc3ccccc3N)ccc2O[C@H]1CN(C)Cc1ccc(Oc2ccccc2)cc1	17	-1	nt	nt	nt	60*	-6%
CCCC[C@@H]1Cc2[nH][nH]c(=O)c2[C@H](c2ccc3ccccc3c2)O1	-3	-7	nt	nt	nt	52*	3%
CC(NC(=O)c1ccco1)c1nc(-c2ccc(C(C)(C)C)cc2)no1 (configuration not stated)	-38	-16	-39	34	-6	78*	-22%
COc1cc(Cl)nn(-c2ccccc2)c1=O	-1	-9	5	-4	-12	nt	nt
C[C@@H]1CN([C@@H](C)CO)C(=O)Cc2cc(NS(=O)(=O)c3cccs3)ccc2O[C@H]1CN(C)Cc1ccc(Cl)c(Cl)c1	nt	31	nt	nt	nt	59*	-9%
Nc1ccn([C@@H]2O[C@H](CO)[C@@H](O)C2O)c(=O)n1 (some centres not stated)	25	28	18	83	47*	51*	-7%
C[C@H](CO)N1C[C@H](C)[C@@H](CN(C)Cc2ccc(-c3ccccc3)cc2)Oc2ccc(NC(=O)Nc3cccc4ccccc34)cc2CC1=O	nt	2	nt	nt	nt	nt	nt
CC1=NN(c2ccc(C)cc2)C(=O)/C1=C\C=C\c1ccccc1	3	0	38	25	-6	61*	-13%
Cc1ccc(-c2csc(=Nc3cccnc3)n2CCCN2CCCC2=O)cc1C	10	-4	21	6	3	nt	nt
CC(=O)ON=C1C=CC(=C(C#N)c2ccccc2)C=C1	71*	18	nt	16	nt	56*	0%
C/C(=N\OCc1cccc(C(=O)O)c1)c1ccc(Cl)cc1	81*	100*	nt	37	nt	84*	-14%
SMILES	PAX8 reporter	LGR2 inh	TRPM1 prom inh	Shn3 inh set2	LMP1 NFkB inh	EWS-Fli block	DNA binding
O=C(c1cccnc1)N1CC(=O)N2[C@H](C1)[C@@H](c1ccc(/C=C/c3ccccc3)cc1)[C@@H]2CO	-20	9	nt	nt	nt	-1	nt
Cc1ccc(-c2ccc3c(c2)O[C@@H](CN(C)C(=O)Nc2ccc(F)cc2)[C@H](C)CN([C@@H](C)CO)S3(=O)=O)cc1	nt	1	nt	nt	nt	54*	-10%
CN1C(=O)c2cc(NC(=O)c3ccc(Cl)cc3)ccc2OC[C@@H]2O[C@@H](CC(=O)NCc3cccc(F)c3)CC[C@H]21	33	12	nt	nt	nt	61*	6%
N#C[C@@H]1[C@H](c2ccc(C#Cc3ccccc3F)cc2)[C@H](CO)N1C(=O)C1CCCC1	40	22	nt	nt	nt	1	nt
CN(C)c1ncnc2c1ccn2C1OC(CO)C(O)C1O (configuration not stated)	?	23	4	88*	7	63*	14%
CCC(=O)N1[C@H](C(=O)N2CCc3ccccc3C2)[C@@H](CO)[C@@H]2Cn3c(cccc3=O)[C@@H]21	-17	-4	nt	nt	nt	-4	nt
CC(NCC(O)COc1ccc2ccccc2c1)c1ccccc1 (configuration not stated)	0	-2	4	24	5	-3	nt
CCCCC[C@H](C)N1C[C@H](COCc2ccccc2)Oc2cc(N3CC[C@@H](N(C)C)C3)ccc2S1(=O)=O	26	-2	nt	nt	nt	59*	-4%
CN(C)c1ccc(-c2ccnc3c2CC(C)(C(=O)NCc2ccco2)O3)cc1 (configuration not stated)	-11	-5	nt	1	nt	64*	3%
O=C1[C@@H]2[C@H](C(=O)N1C[C@@H](COCc1ccccc1)Oc1cccc3c1S(=O)(=O)N(CCc1ccc(F)cc1)C[C@H](COCc1ccccc1)O3)[C@@H]1C=C[C@H]2C1	26	7	nt	nt	nt	11	nt
C[C@H](CO)N1C[C@H](C)[C@H](CN(C)S(=O)(=O)c2cccs2)Oc2ccc(NC(=O)CCC(F)(F)F)cc2C1=O	nt	3	nt	nt	nt	-1	nt
COCC(=O)Nc1ccc2c(c1)[C@@H]1C[C@@H](CC(=O)NCc3ccc(-c4ccccc4)cc3)O[C@@H](CO)[C@@H]1O2	42	1	nt	nt	nt	60*	6%
Cc1ccc(C(CC(=O)O)Nc2nc(N3CCOCC3)nc(N3CCOCC3)n2)cc1 (configuration not stated)	-8	-4	4	15	4	65*	-4%
O=C(NC1Cc2ccccc2C1)[C@H]1[C@H](CO)[C@H]2Cn3c(ccc(-c4ccccc4F)c3=O)[C@@H]1N2	1	1	nt	nt	nt	-2	nt
CCc1ccc(/C=C2\SC(=S)N(CCCC(=O)Nc3cc(C)on3)C2=O)cc1	35	18	nt	65	37	83*	-2%
